# Results: PubChem BioAssay AID1508601 (ICCB-Longwood Screening Facility, Harvard Medical School, 2020)
# “And” between values parts separate entries of the source, which are not always exact repeats. Equal entries are not always repeated. Among all 5,700 compounds or so, about 85 (1%) were called active. Rule as the data show it: active = p53-positive nuclei above about 36% (passing the limit was not always enough); inactive = the rest. For the sample, actives were picked, then their nearest neighbours and some compounds at random.
# How the values were obtained:
# [1] = nuclear p53 accumulation, HPV+ cells – imaging, p53-positive nuclei imaging, 24 h, 48 h (AID 1508601); settings: 24/48 h
# [2] = target: Cellular tumor antigen p53 (Homo sapiens) (UniProt P04637); assay: as above; settings: 24/48 h, stronger effect = higher value
# Sequence of Cellular tumor antigen p53 (Homo sapiens) (P04637 whole entry, looked up): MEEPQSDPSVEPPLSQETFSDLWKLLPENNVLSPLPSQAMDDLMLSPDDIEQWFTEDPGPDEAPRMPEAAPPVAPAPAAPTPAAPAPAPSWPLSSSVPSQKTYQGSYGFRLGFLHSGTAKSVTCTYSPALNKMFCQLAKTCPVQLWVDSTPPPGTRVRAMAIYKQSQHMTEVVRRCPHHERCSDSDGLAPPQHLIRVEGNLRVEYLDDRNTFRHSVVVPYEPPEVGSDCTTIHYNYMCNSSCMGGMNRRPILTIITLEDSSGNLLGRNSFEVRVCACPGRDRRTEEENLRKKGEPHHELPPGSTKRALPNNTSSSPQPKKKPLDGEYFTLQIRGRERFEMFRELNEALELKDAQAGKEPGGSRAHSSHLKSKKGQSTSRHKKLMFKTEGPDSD
# [3] = measured here: cell number at 24 h, Library stock concentration: 80 uM
# [4] = measured here: cell number at 24 h, Library stock concentration: 400 uM
# [5] = measured here: cell number at 24 h, Library stock concentration: 2 mM
# [6] = measured here: cell number at 24 h, Library stock concentration: 10 mM
# [7] = measured here: cell number at 48 h, Library stock concentration: 80 uM
# [8] = measured here: cell number at 48 h, Library stock concentration: 400 uM
# [9] = measured here: cell number at 48 h, Library stock concentration: 2 mM
# [10] = measured here: cell number at 48 h, Library stock concentration: 10 mM
# [11] = Library stock concentration: 80 uM
# [12] = Library stock concentration: 400 uM
# [13] = Library stock concentration: 2 mM
# [14] = Library stock concentration: 10 mM
# [15] = measured here: p53 positive nuclei at 24 h, Library stock concentration: 80 uM
# [16] = measured here: p53 positive nuclei at 24 h, Library stock concentration: 400 uM
# [17] = measured here: p53 positive nuclei at 24 h, Library stock concentration: 2 mM
# [18] = measured here: p53 positive nuclei at 24 h, Library stock concentration: 10 mM
smiles,measurement,setting,value
c1cc(NCCc2c[nH]c3ccccc23)cc(Nc2ccncc2)c1,"nuclei count, normalised",[1]; [3],103%
same,"nuclei count, normalised",[1]; [4],107%
same,"nuclei count, normalised",[1]; [5],107%
same,"nuclei count, normalised",[1]; [6],91.3%
same,"nuclei count, normalised",[1]; [7],101%
same,"nuclei count, normalised",[1]; [8],107%
same,"nuclei count, normalised",[1]; [9],108%
same,"nuclei count, normalised",[1]; [10],77.6%
same,"p53-positive nuclei, normalised",[2]; [11],-0.0385% (inactive)
same,"p53-positive nuclei, normalised",[2]; [12],-0.0904% (inactive)
same,"p53-positive nuclei, normalised",[2]; [13],-0.152% (inactive)
same,"p53-positive nuclei, normalised",[2]; [14],-0.0614% (inactive)
same,"p53-positive nuclei, normalised",[2]; [15],-0.148%
same,"p53-positive nuclei, normalised",[2]; [16],-0.0802%
same,"p53-positive nuclei, normalised",[2]; [17],0.142%
same,"p53-positive nuclei, normalised",[2]; [18],-0.0614%
COc1ccc(CN2CCN(c3nccc(-c4c(C)nn(C)c4C)n3)CC2=O)cc1,"nuclei count, normalised","[1]; measured here: cell number at 24 h, concentration not given here",101%
same,"nuclei count, normalised","[1]; measured here: cell number at 48 h, concentration not given here",105%
same,"p53-positive nuclei, normalised",[2]; concentration not given here,-0.125% (inactive)
same,"p53-positive nuclei, normalised","[2]; measured here: p53 positive nuclei at 24 h, concentration not given here",-0.147%
CN(C)CCC(CSc1ccccc1)Nc1ccc(S(=O)(=O)NC(=O)c2ccc(N3CCN(Cc4ccccc4-c4ccc(Cl)cc4)CC3)cc2)cc1[N+](=O)[O-] (stereo unspecified),"nuclei count, normalised","[1]; measured here: cell number at 24 h, Library stock concentration: 500 nM",120%
same,"nuclei count, normalised","[1]; measured here: cell number at 24 h, Library stock concentration: 1.5 uM",122%
same,"nuclei count, normalised","[1]; measured here: cell number at 24 h, Library stock concentration: 4.6 uM",117%
same,"nuclei count, normalised","[1]; measured here: cell number at 24 h, Library stock concentration: 13.7 uM",121%
same,"nuclei count, normalised","[1]; measured here: cell number at 24 h, Library stock concentration: 41 uM",117%
same,"nuclei count, normalised",[1]; [3],111% and 86.3%
same,"nuclei count, normalised","[1]; measured here: cell number at 24 h, Library stock concentration: 123 uM",117%
same,"nuclei count, normalised","[1]; measured here: cell number at 24 h, Library stock concentration: 370 uM",117%
same,"nuclei count, normalised",[1]; [4],109% and 85.3%
same,"nuclei count, normalised","[1]; measured here: cell number at 24 h, Library stock concentration: 1.111 mM",113%
same,"nuclei count, normalised",[1]; [5],113% and 92.5%
same,"nuclei count, normalised","[1]; measured here: cell number at 24 h, Library stock concentration: 3.33 mM",105%
same,"nuclei count, normalised","[1]; measured here: cell number at 24 h, Library stock concentration: 3.333 mM",127%
same,"nuclei count, normalised",[1]; [6],111% and 80.6% and 116%
same,"nuclei count, normalised","[1]; measured here: cell number at 48 h, Library stock concentration: 500 nM",112%
same,"nuclei count, normalised","[1]; measured here: cell number at 48 h, Library stock concentration: 1.5 uM",111%
same,"nuclei count, normalised","[1]; measured here: cell number at 48 h, Library stock concentration: 4.6 uM",112%
same,"nuclei count, normalised","[1]; measured here: cell number at 48 h, Library stock concentration: 13.7 uM",117%
same,"nuclei count, normalised","[1]; measured here: cell number at 48 h, Library stock concentration: 41 uM",114%
same,"nuclei count, normalised",[1]; [7],99.7% and 87.7%
same,"nuclei count, normalised","[1]; measured here: cell number at 48 h, Library stock concentration: 123 uM",112%
same,"nuclei count, normalised","[1]; measured here: cell number at 48 h, Library stock concentration: 370 uM",113%
same,"nuclei count, normalised",[1]; [8],97.6% and 86%
same,"nuclei count, normalised","[1]; measured here: cell number at 48 h, Library stock concentration: 1.111 mM",112%
same,"nuclei count, normalised",[1]; [9],98% and 96.4%
same,"nuclei count, normalised","[1]; measured here: cell number at 48 h, Library stock concentration: 3.33 mM",102%
same,"nuclei count, normalised","[1]; measured here: cell number at 48 h, Library stock concentration: 3.333 mM",126%
same,"nuclei count, normalised",[1]; [10],106% and 92.8% and 127%
same,"p53-positive nuclei, normalised",[2]; Library stock concentration: 500 nM,-0.0213% (inactive)
same,"p53-positive nuclei, normalised",[2]; Library stock concentration: 1.5 uM,0.0237% (inactive)
same,"p53-positive nuclei, normalised",[2]; Library stock concentration: 4.6 uM,0.0183% (inactive)
same,"p53-positive nuclei, normalised",[2]; Library stock concentration: 13.7 uM,-0.104% (inactive)
same,"p53-positive nuclei, normalised",[2]; Library stock concentration: 41 uM,-0.0533% (inactive)
same,"p53-positive nuclei, normalised",[2]; [11],0.0591% (inactive) and -0.273% (inactive)
same,"p53-positive nuclei, normalised",[2]; Library stock concentration: 123 uM,-0.176% (inactive)
same,"p53-positive nuclei, normalised",[2]; Library stock concentration: 370 uM,-0.136% (inactive)
same,"p53-positive nuclei, normalised",[2]; [12],0.0679% (inactive) and 0.126% (inactive)
same,"p53-positive nuclei, normalised",[2]; Library stock concentration: 1.111 mM,-0.092% (inactive)
same,"p53-positive nuclei, normalised",[2]; [13],-0.0104% (inactive) and 0.232% (inactive)
same,"p53-positive nuclei, normalised",[2]; Library stock concentration: 3.33 mM,-0.445% (inactive)
same,"p53-positive nuclei, normalised",[2]; Library stock concentration: 3.333 mM,-0.149% (inactive)
same,"p53-positive nuclei, normalised",[2]; [14],-0.104% (inactive) and 0.208% (inactive) and -0.0111% (inactive)
same,"p53-positive nuclei, normalised","[2]; measured here: p53 positive nuclei at 24 h, Library stock concentration: 500 nM",0.154%
same,"p53-positive nuclei, normalised","[2]; measured here: p53 positive nuclei at 24 h, Library stock concentration: 1.5 uM",-0.0609%
same,"p53-positive nuclei, normalised","[2]; measured here: p53 positive nuclei at 24 h, Library stock concentration: 4.6 uM",-0.00335%
same,"p53-positive nuclei, normalised","[2]; measured here: p53 positive nuclei at 24 h, Library stock concentration: 13.7 uM",-0.0575%
same,"p53-positive nuclei, normalised","[2]; measured here: p53 positive nuclei at 24 h, Library stock concentration: 41 uM",0.00542%
same,"p53-positive nuclei, normalised",[2]; [15],-0.0528% and -0.0593%
same,"p53-positive nuclei, normalised","[2]; measured here: p53 positive nuclei at 24 h, Library stock concentration: 123 uM",-0.105%
same,"p53-positive nuclei, normalised","[2]; measured here: p53 positive nuclei at 24 h, Library stock concentration: 370 uM",-0.113%
same,"p53-positive nuclei, normalised",[2]; [16],-0.0967% and 0.0394%
same,"p53-positive nuclei, normalised","[2]; measured here: p53 positive nuclei at 24 h, Library stock concentration: 1.111 mM",-0.104%
same,"p53-positive nuclei, normalised",[2]; [17],-0.0967% and 0.437%
same,"p53-positive nuclei, normalised","[2]; measured here: p53 positive nuclei at 24 h, Library stock concentration: 3.33 mM",0.0238%
same,"p53-positive nuclei, normalised","[2]; measured here: p53 positive nuclei at 24 h, Library stock concentration: 3.333 mM",-0.165%
same,"p53-positive nuclei, normalised",[2]; [18],-0.00444% and -0.0479% and 0.0019%
